Data: PubChem BioAssay AID488969 (Vanderbilt High Throughput Screening Facility, 2010)
In all, about 110,000 compounds were measured (“z-score”: median about -0.1, highest 2% from about 2 on). For the sample, the highest values were picked, then their nearest neighbours and some compounds at random. Activity calls are given as the source filed them.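 The calls were made as follows: active = z-score in the third read window above 3 or below -3; inactive = the rest.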

These molecules were tested against Metabotropic glutamate receptor 8 (Rattus norvegicus) (UniProt P70579) (assay: rat mGluR8 modulators via GIRK flux, primary screen, cell-based, thallium flux, HTS (AID 488969)). Details: HEK293 rat mGluR8, GIRK (G protein-gated inwardly rectifying potassium channel) thallium flux, FluoZin2; at 10 µM; stronger effect = higher value; submaximal glutamate (EC20) added with thallium.
Sequence of Metabotropic glutamate receptor 8 (Rattus norvegicus) (P70579 whole entry, looked up): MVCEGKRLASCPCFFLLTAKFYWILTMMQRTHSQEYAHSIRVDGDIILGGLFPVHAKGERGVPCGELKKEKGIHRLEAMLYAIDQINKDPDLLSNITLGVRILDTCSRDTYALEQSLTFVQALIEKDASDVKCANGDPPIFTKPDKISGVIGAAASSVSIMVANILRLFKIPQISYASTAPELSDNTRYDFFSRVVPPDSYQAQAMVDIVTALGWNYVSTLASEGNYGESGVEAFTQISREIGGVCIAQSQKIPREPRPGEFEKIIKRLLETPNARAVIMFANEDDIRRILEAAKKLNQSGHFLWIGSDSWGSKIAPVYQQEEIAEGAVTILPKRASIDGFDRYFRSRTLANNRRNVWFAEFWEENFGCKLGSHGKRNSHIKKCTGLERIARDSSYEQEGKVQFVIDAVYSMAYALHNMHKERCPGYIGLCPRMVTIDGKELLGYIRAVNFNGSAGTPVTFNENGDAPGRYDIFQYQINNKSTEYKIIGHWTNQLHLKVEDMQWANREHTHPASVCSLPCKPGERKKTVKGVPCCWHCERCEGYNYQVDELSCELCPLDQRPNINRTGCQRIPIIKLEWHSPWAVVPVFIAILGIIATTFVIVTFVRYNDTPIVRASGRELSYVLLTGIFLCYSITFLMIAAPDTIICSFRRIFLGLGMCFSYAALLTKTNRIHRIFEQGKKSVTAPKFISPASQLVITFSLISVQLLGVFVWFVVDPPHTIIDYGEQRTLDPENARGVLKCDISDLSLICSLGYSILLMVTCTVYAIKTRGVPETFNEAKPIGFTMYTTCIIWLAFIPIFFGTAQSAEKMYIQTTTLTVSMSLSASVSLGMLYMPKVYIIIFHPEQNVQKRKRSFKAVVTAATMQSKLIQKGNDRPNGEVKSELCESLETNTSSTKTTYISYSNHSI
For `COc1ccc2[nH]c3c(Cl)ncnc3c2c1`, the z-score was -0.502.
`O=C1N=C(N2CCN(c3cccc4ccccc34)CC2)S/C1=C/c1cccs1` gave a z-score of -0.0125.
For `CC(=C1C(=O)c2ccccc2C1=O)N1CCN(Cc2ccccc2)CC1`, the z-score was -0.06.
With `COC(=O)C1CCN(C(=O)COc2cc3sc(C)nc3c3sccc23)CC1` the z-score was -1.34.
In the case of `Cc1ccc(C2CC2C(=O)NN)cc1` (stereo not given), the z-score is reported as -0.033.
`CCOC(=O)NCc1ccc(S(=O)(=O)Nc2ccc(C)cc2)cc1` gave a z-score of 0.21.
With `COc1cc(C2Nn3c(nnc3-c3ccccc3OC)S2)ccc1O` (stereo not given) the z-score was -0.0272.
For `CCSc1nnc(NC(=O)C(Cc2ccccc2)n2cccc2)s1` (stereo not given), the z-score was 4.24 (active).
For `CN(C)C(=O)c1snnc1-c1ccccc1`, the z-score was -0.386.
Molecule `N#C/C(=C\c1ccccc1)C(=O)Nc1cc(S(=O)(=O)N2CCOCC2)ccc1N1CCCC1` has a z-score of -0.0157.
`COc1cccc(-c2nnc(SCc3nc4ccccc4s3)n2C)c1` gave a z-score of -0.34.
`COc1ccc2c(c1)NC1(O)c3ccccc3C(=O)C21O` (stereo not given) showed a z-score of 0.297.
`Cc1ccccc1NC(=O)c1nc[nH]c1C(=O)NCc1ccccc1` gave a z-score of 2.57.
`Cc1cc(C)cc(OCC(=O)N2CCCCCC2)c1` was tested, and the z-score was -0.242.
In the case of `CC(C)(C)C(=O)NC(=S)N1CCOCC1`, the z-score is reported as -0.0566.
For `COC(=O)c1ccccc1NC(=O)C1CC(=O)N(c2ccc(C)cc2)C1` (stereo not given), the z-score was -0.265.
Molecule `CC(C)(C)c1cc[n+](/C(C(=S)NC2CC2)=C(/[O-])c2ccc(Cl)s2)cc1` has a z-score of -0.275.
`COC(=O)C(NC(=O)COc1ccccc1)(Nc1nc2c(s1)CCCC2)C(F)(F)F` (stereo not given) showed a z-score of 2.96.
Molecule `O=C(CNC(=S)NC(=O)c1ccc(Cl)cc1)c1ccccc1` has a z-score of 1.87.
`Cc1scc(C(=O)N/N=C/c2ccc(OC(C)C)cc2)c1C` was tested, and the z-score was 0.164.
`COCCSc1ccccc1C(=O)NCc1ccco1` gave a z-score of 0.383.
In the case of `CN(c1ccccc1)S(=O)(=O)c1ccc(NC(=S)NC(=O)c2ccccc2)cc1`, the z-score is reported as 3.04 (active).
With `Cc1cc2oc(C(=O)N(Cc3ccccc3)C3CCS(=O)(=O)C3)cc(=O)c2cc1Cl` (stereo not given) the z-score was -0.141.
Work on `CCC(C)(C(=O)NC1CCCCC1)N(C(=O)C1CCC(=O)N1)c1ccccc1` (stereo not given) yielded a z-score of 0.963.
`COC(=O)c1c(NC(=O)c2cccs2)sc2c1CCC(C)C2` (stereo not given) was tested, and the z-score was -0.363.
In the case of `N#CCN1C(=S)N=C(Nc2cccc(Cl)c2)C12CCCCC2`, the z-score is reported as 2.57.
`COc1ccc(OC)c(NC(=O)c2ccccc2NS(=O)(=O)c2cccc3cccnc23)c1` was tested, and the z-score was 0.685.
`O=C(Cc1ccccc1)N/N=C/c1cc(Br)c(Br)o1` gave a z-score of -0.248.
For `CCCn1c(C)cc(/C=C(\C#N)C(=O)OCC(=O)Nc2cccc(OC)c2)c1C`, the z-score was 3.42 (active).
With `N#CCSCC(=O)Nc1ccc(Cl)cc1` the z-score was 0.285.
In the case of `Cc1ccc(CNCCC2=CCCCC2)cc1`, the z-score is reported as 2.07.
Work on `C/C(=N\Nc1nc2ccccc2[nH]1)c1ccc(Cl)s1` yielded a z-score of -1.3.
For `Cc1ccc(OCC(=O)Nc2cccc(S(=O)(=O)N3CCCCC3)c2)c([N+](=O)[O-])n1`, the z-score was 0.216.
`O=C1Nc2ccccc2C12OCCO2` showed a z-score of -0.0845.
`CC(C)(C)c1ccc(OCC(=O)N/N=C/c2ccsc2)cc1` was tested, and the z-score was 0.2.
`CCCCc1c(O)nc(SCC(=O)N2CCOCC2)[nH]c1=O` showed a z-score of 0.0929.
For `Cc1ccsc1/C=C1/SC(N2CC(C)OC(C)C2)=NC1=O` (stereo not given), the z-score was -0.238.
`CC(=O)CCc1ccc2oc(C(=O)O)c(C)c2c1` showed a z-score of -0.497.
With `CCn1nnc(-c2ccccc2NC(=O)c2cc(OC)c(OC)c(OC)c2)n1` the z-score was -1.03.
`CCOC(=O)c1ccc(NC(=O)Cn2nnc(-c3ccccc3F)n2)cc1` showed a z-score of -0.121.
With `Cc1cccc(NC(=O)CN2C(=O)N/C(=C/c3ccc(C)o3)C2=O)c1` the z-score was 0.0879.
With `Cc1ccccc1-c1noc(-c2ccc(Cl)cc2)n1` the z-score was -0.0855.
In the case of `CCOc1ccc(N/C(=C(/C(Cl)=C(Cl)Cl)[N+](=O)[O-])n2cncn2)cc1`, the z-score is reported as -0.895.
Work on `CCc1cc2c(N[C@@H](C)C(=O)O)ncnc2s1` yielded a z-score of 0.00833.
For `CCN(C(=O)CSc1nc2cc(C(F)(F)F)ccc2n1Cc1ccccc1)C1CCS(=O)(=O)C1` (stereo not given), the z-score was -0.724.
`CS(=O)(=O)c1ccc2nc(NC(=O)Nc3cccc(Cl)c3)sc2c1` showed a z-score of 0.135.
For `O=C(NC1CCCC1)C(Cc1ccccc1)n1cccc1` (stereo not given), the z-score was 0.182.
With `CC1=NN(C(N)=S)C(=O)C1N=Nc1ccccc1C` (stereo not given) the z-score was 2.97.
`S=C(N/N=C/c1ccccc1)N1CCOCC1` gave a z-score of 2.65.
Work on `COc1cc(/C=C(\C#N)C(N)=O)ccc1OS(=O)(=O)c1ccc(C)cc1` yielded a z-score of -0.309.
For `O=C(Nc1nc(-c2ccccc2)c(-c2ccccc2)o1)c1ccc(F)cc1`, the z-score was 13.5 (active).
Work on `COc1cc(/C=C2/SC(N)=NC2=O)ccc1Oc1ccc([N+](=O)[O-])cc1[N+](=O)[O-]` yielded a z-score of -0.644.
`Cc1cc(C(=O)NCCCC(=O)O)c(C)o1` gave a z-score of -0.154.
In the case of `COc1ccc(C(=O)Oc2ccc(/C=N/NC(=O)Cc3ccc([N+](=O)[O-])cc3)cc2)cc1`, the z-score is reported as 0.194.
With `O=C(CCc1ccccc1)NNC(=O)c1ccc(NC(=O)c2ccccc2)cc1` the z-score was 0.0748.
For `CC(C)Oc1ccc(C2CC(=O)N(c3ccc(N(C)C)cc3)C2=O)cc1` (stereo not given), the z-score was -0.0638.
For `COc1ccc(NC(=O)C(=O)NNC(=O)c2cccs2)cc1`, the z-score was 7.11 (active).
`O=C(NC(=S)NCc1ccc2c(c1)OCO2)c1ccccc1` gave a z-score of 1.1.
`Cc1cccc(C(=O)N2CCN(Cc3ccc4c(c3)OCO4)CC2)c1` was tested, and the z-score was -0.0762.
Molecule `Cc1nc2ccccc2c(=O)n1/N=C/c1ccncc1` has a z-score of -0.171.
`OCCNCCCCOc1ccc(F)cc1` was tested, and the z-score was 0.17.
Molecule `C1=CN2CCC1C(c1ccccc1)C2` (stereo not given) has a z-score of 2.05.
Work on `CNCCCC1Sc2ccccc2Oc2ccccc21` (stereo not given) yielded a z-score of 2.85.
Work on `O=C(c1ccco1)N1CCN(c2ccc(Cl)c(Cl)c2)CC1` yielded a z-score of -0.938.
In the case of `CC1CC2=C(CC1/C=N/NC(N)=S)C(C)(C)CCC2` (stereo not given), the z-score is reported as 3.44 (active).
`CCN(CC)CCCNC(=O)c1cc2c(=O)n(C)c3ccccc3c2n1C` showed a z-score of 1.21.
Work on `Cc1c(NC(=S)NC(NC(=O)CC(C)C)C(Cl)(Cl)Cl)c(=O)n(-c2ccccc2)n1C` (stereo not given) yielded a z-score of 2.53.
`CC(Sc1ccc(Cl)cc1)C(=O)Nc1ccc(S(=O)(=O)N2CCOCC2)cc1` (stereo not given) showed a z-score of 0.967.
`CN1CCN(CCC(=O)Nc2ccc3c(c2)OCO3)CC1` gave a z-score of 0.213.
`CC(=O)Nc1ccc(S(=O)(=O)Nc2nnc(C(C)(C)C)s2)cc1` showed a z-score of 0.307.
With `CCCN1CCN(C(=S)Nc2ccccc2C(F)(F)F)CC1` the z-score was 2.17.
Molecule `CC(C)CCn1c(C(C)O)nc2ccccc21` (stereo not given) has a z-score of -0.257.
`Cc1ccc(C)n1-c1ccc(N2CCOCC2)nc1` showed a z-score of -0.064.
Work on `CC(NC(=O)COC(=O)c1cc(NS(=O)(=O)c2ccc(Cl)c([N+](=O)[O-])c2)ccc1O)C1CC2CCC1C2` (stereo not given) yielded a z-score of -0.436.
With `COc1ccccc1CNS(=O)(=O)c1c(C)[nH]c(=O)[nH]c1=O` the z-score was 0.0871.
`Cc1cc(N2CCOCC2)nc(NCc2ccccc2)n1` gave a z-score of -0.0745.
`CCCN(CC(=O)Nc1cc(Cl)cc(Cl)c1)CC(=O)Nc1ccc(F)c(F)c1F` showed a z-score of -0.209.
Work on `CCOC(=O)Nc1sc2c(c1C#N)CCC(C)C2` (stereo not given) yielded a z-score of -0.505.
Work on `COc1ccc(C2c3c(ncn(CCN4CCOCC4)c3=N)Oc3ccc4ccccc4c32)cc1OC` (stereo not given) yielded a z-score of 0.922.
`CCC(=O)Nc1c(C(=O)N2CCCCCC2)cnn1-c1ccc(C)c(C)c1` was tested, and the z-score was 2.47.
`CCOc1ccc(NC(=O)C23CC4CC(C2)CC(c2ccccc2)(C4)C3)cc1` was tested, and the z-score was -0.381.
`C=C(C)C1CC=C(C)/C(=N/NC(=S)Nc2ccccc2)C1` (stereo not given) gave a z-score of 2.35.
For `CCOC(=O)c1csc(NC(=O)Nc2cccc(Cl)c2)n1`, the z-score was -0.0455.
With `Cc1ccc(N=C2NC(=O)CS2)cc1` the z-score was 2.26.
In the case of `O=c1c(O)c(-c2cccs2)oc2ccc(Cl)cc12`, the z-score is reported as 14.1 (active).
In the case of `CC(C)CNC(=O)c1ccccc1NC(=O)Nc1ccccc1`, the z-score is reported as 0.337.
Work on `COc1ccc(-c2nc(Cn3c(SCc4ccc(F)cc4)nc4ccncc43)c(C)o2)cc1OC` yielded a z-score of 0.565.
With `CN(/N=C/c1ccc(O)cc1O)c1nc(-c2ccccc2)cc(-c2ccccc2)n1` the z-score was 0.141.
With `CCOc1ccc(C2=NNC(c3cccs3)=Nc3ccc(OCC)cc32)cc1` the z-score was -0.166.
`O=C(Nc1cc(Cl)ccc1Oc1ccccc1)c1ccccc1F` was tested, and the z-score was 3.37 (active).
Molecule `Cc1cc(C(=O)COC(=O)Cc2n[nH]c(=O)c3ccccc23)c(C)n1-c1ccc2c(c1)OCCO2` has a z-score of -0.104.
In the case of `COc1cccc2c1OC[C@@H](CO)[C@H]2N(C)C(=O)Nc1ccc(Cl)cc1Cl`, the z-score is reported as 0.0803.
Molecule `CS(=O)(=O)N(CC(=O)O)c1ccc2c(c1)OCO2` has a z-score of -2.86.
Work on `Cc1ccc(S(=O)(=O)N2CCCC2C(=O)Nc2cc(C)on2)cc1` (stereo not given) yielded a z-score of 0.4.
`CC1CCCCN1c1nnc(NC(=O)c2cc(-c3ccc(Br)cc3)on2)s1` (stereo not given) showed a z-score of -0.71.
`CCC(C)NC(=O)C1CCN(c2nc(OC)nc(OC)n2)CC1` (stereo not given) was tested, and the z-score was 0.12.
For `Cc1cc2nc(CCN(Cc3cccnc3)C(=S)Nc3ccccc3)[nH]c2cc1C`, the z-score was 0.259.
Molecule `CC(=O)c1ccc(N2CCN(C(=O)c3ccco3)CC2)c(F)c1` has a z-score of -0.0315.
`Cc1ccc(NC(=O)COC(=O)CNC(=O)c2cccc([N+](=O)[O-])c2)cc1S(=O)(=O)N1CCCCCC1` showed a z-score of 0.745.
`CCOC(=O)C1CCc2sc(N)c(C#N)c21` (stereo not given) gave a z-score of 2.38.
`Cc1ccc(F)cc1NC(=O)Cc1nn(C)c(=O)c2ccccc12` gave a z-score of -0.0938.
`CCc1nnc(NC(=O)CSc2nc(-c3ccccc3)cc(-c3ccc(OC)cc3)c2C#N)s1` gave a z-score of -0.249.
`Cc1occc1C(=O)N/N=C/c1cccs1` showed a z-score of 0.00925.
Work on `CN(C)C(=O)CN(c1ccc(F)c(Cl)c1)S(C)(=O)=O` yielded a z-score of 0.00105.
`C=CCN(C(C)=O)C1CC(=O)N(c2ccc(OCCC)cc2)C1=O` (stereo not given) was tested, and the z-score was -0.00882.
